From PubChem BioAssay (EPA / NIEHS)
Active and inactive are the calls of the source. Rule for the calls: active = hit-call score of the fitted dose curve at least 0.9, where 1 is the maximum; inactive = score below 0.9.

Experiments:
Details in all cases: mRNA level, 48 h; actives raise or lower the signal
[1] = read-out: Signal transducer and activator of transcription 3 (Homo sapiens) (UniProt P40763); experiment: LTEA_HepaRG_STAT3: Life Technologies and Expression Analysis (LTEA) Assay for Signal transducer and activator of transcription (STAT3) using HepaRG (AID 2283529)
How it was run: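 Read-out is STAT3 mRNA level by qRT-PCR, normalized to three housekeeping genes, in human HepaRG liver cells treated for 48 h. Concentrations ran from 100 uM downward in half-log steps; curves were fitted for gain or loss relative to 0.5% DMSO.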

[2] = read-out: solute carrier (SLCO1B1), SLCO1B1 (gene 10599); experiment: LTEA_HepaRG_SLCO1B1: Life Technologies and Expression Analysis (LTEA) Assay for solute carrier (SLCO1B1) using HepaRG (AID 2283530)
How it was run: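 Human HepaRG cultures treated for 48 h with an eight-concentration half-log series topping at 100 uM; SLCO1B1 measured by qRT-PCR and fitted bidirectionally relative to DMSO.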

[3] = read-out: sulfotransferase 2A1 (SULT2A1), SULT2A1 (gene 6822); experiment: LTEA_HepaRG_SULT2A1: Life Technologies and Expression Analysis (LTEA) Assay for sulfotransferase 2A1 (SULT2A1) using HepaRG (AID 2283531)
How it was run: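 Gene-expression endpoint in a human liver cell line: SULT2A1 mRNA change after 48 h chemical treatment, curves fitted in both directions relative to 0.5% DMSO vehicle. Concentrations spanned eight half-log steps from 100 uM.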

[4] = read-out: Transforming Growth Factor (TGFA), TGFA (gene 7039); experiment: LTEA_HepaRG_TGFA: Life Technologies and Expression Analysis (LTEA) Assay for Transforming Growth Factor (TGFA) using HepaRG (AID 2283532)
How it was run: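 HepaRG (human liver line), 48 h exposure, 8 conc. half-log down from 100 uM, 0.5% DMSO vehicle, duplicates; serum-free induction medium. TGFA mRNA by TaqMan qRT-PCR, ACTB/GAPDH/POLR2A normalization; gain/loss fit vs DMSO.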

[5] = read-out: Transforming Growth Factor (TGFB1), TGFB1 (gene 7040); experiment: LTEA_HepaRG_TGFB1: Life Technologies and Expression Analysis (LTEA) Assay for Transforming Growth Factor (TGFB1) Transporter using HepaRG (AID 2283533)
How it was run: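 Eight-point concentration-response (max 100 uM, half-log) in HepaRG under serum-free induction conditions, 48 h. TGFB1 mRNA by qRT-PCR, housekeeping-normalized.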

[6] = read-out: TIMP1, TIMP1 (gene 7076); experiment: LTEA_HepaRG_TIMP1: Life Technologies and Expression Analysis (LTEA) Assay for TIMP1 using HepaRG (AID 2283534)
How it was run: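 TIMP1 induction or repression in HepaRG cells after 48 h chemical exposure (eight concentrations, highest 100 uM), assessed by normalized qRT-PCR with bidirectional fitting to DMSO controls.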

[7] = read-out: Tumor necrosis factor receptor 1 (TNFRSF1A), TNFRSF1A (gene 7132); experiment: LTEA_HepaRG_TNFRSF1A: Life Technologies and Expression Analysis (LTEA) Assay for Tumor necrosis factor receptor 1 (TNFRSF1A) using HepaRG (AID 2283535)
How it was run: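 Assay uses 48 h chemical treatment of differentiated HepaRG monolayers, tested in duplicate at eight concentrations from 100 uM downward in 0.5% DMSO. mRNA is normalized to ACTB, GAPDH and POLR2A, with induction or suppression fitted relative to vehicle.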

[8] = read-out: Thyroid Hormone Responsive (THRSP), THRSP (gene 7069); experiment: LTEA_HepaRG_THRSP: Life Technologies and Expression Analysis (LTEA) Assay for Thyroid Hormone Responsive (THRSP) using HepaRG (AID 2283536)
How it was run: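 mRNA induction or loss relative to 0.5% DMSO vehicle was fitted bidirectionally across an eight-point curve whose highest exposure was 100 uM. Human HepaRG liver cells received chemicals in duplicate over 48 h before RNA extraction.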

[9] = read-out: Cellular tumor antigen p53 (Homo sapiens) (UniProt P04637); experiment: LTEA_HepaRG_TP53: Life Technologies and Expression Analysis (LTEA) Assay for Tumor Protein P53 (TP53) using HepaRG (AID 2283537)
How it was run: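 Read-out is TP53 transcript level by microfluidic qRT-PCR, normalised to three housekeeping genes and fitted bidirectionally against DMSO. Human HepaRG cells received compounds for 48 h, highest concentration 100 uM.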

Measured: AC50

Chain of Cellular tumor antigen p53 (Homo sapiens) (P04637 whole entry, looked up): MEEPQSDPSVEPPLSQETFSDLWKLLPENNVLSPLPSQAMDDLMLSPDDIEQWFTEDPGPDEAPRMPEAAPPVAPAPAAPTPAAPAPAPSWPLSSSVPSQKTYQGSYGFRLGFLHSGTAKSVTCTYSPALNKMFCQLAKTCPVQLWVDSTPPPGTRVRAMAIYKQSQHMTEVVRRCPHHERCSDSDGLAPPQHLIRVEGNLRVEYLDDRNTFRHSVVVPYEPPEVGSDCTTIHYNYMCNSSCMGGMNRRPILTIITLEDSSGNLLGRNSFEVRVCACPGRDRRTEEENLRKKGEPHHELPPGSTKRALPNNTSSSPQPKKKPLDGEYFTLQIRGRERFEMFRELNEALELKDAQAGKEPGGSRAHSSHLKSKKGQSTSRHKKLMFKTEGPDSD
Chain of Signal transducer and activator of transcription 3 (Homo sapiens) (P40763 whole entry, looked up): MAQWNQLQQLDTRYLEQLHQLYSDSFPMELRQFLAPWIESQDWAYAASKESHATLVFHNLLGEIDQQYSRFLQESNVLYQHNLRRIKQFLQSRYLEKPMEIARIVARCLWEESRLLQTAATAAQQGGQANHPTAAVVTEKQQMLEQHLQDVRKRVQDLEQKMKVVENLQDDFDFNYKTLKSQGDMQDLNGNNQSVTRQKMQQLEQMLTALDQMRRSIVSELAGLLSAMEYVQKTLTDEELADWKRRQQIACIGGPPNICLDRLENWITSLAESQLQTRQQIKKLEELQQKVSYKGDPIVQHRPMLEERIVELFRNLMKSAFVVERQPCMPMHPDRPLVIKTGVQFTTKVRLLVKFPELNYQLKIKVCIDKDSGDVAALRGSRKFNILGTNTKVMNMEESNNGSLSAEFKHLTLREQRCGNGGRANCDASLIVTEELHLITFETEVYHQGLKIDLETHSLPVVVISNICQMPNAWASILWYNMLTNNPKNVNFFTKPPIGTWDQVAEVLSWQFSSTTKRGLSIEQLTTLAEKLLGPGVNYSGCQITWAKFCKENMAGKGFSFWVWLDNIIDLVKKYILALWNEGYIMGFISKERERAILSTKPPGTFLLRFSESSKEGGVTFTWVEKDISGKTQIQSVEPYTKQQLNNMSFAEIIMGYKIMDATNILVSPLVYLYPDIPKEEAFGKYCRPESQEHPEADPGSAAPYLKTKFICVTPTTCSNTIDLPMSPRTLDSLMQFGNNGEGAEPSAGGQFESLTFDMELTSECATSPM

O=C(O)c1ccccc1C(c1ccc(O)cc1)c1ccc(O)cc1
not listed: [9]
inactive: all other assays above

CCCCCCCCCCCCc1ccccc1S(=O)(=O)O
active: [2] 79.6 µM | [3] 83.4 µM | [4] 32.5 µM | [8] 5.53 µM | [9] 58.1 µM
inactive: [1] | [5] | [6] | [7]

CN1CCN(c2ccccc2/C=C2\SCCN(c3ccc(Cl)c(Cl)c3)C2=O)CC1
active: [3] 93.2 µM | [4] 96.2 µM | [5] 93.4 µM | [7] 95.5 µM
inactive: [2] | [6] | [8] | [9]

NC(=O)N(O)[C@@H]1C=C[C@H](Oc2cccc(Oc3ccc(F)cc3)c2)C1
inactive: [6] | [7] | [8]
active: [2] 86.1 µM | [3] 76.5 µM | [4] 76.2 µM | [5] 72.4 µM | [9] 50 µM

Cc1cc(C)c(O)c(C)c1
not listed: [1]
inactive: all other assays above

CC[C@H](C)[C@@H](C(=O)O)n1sc2ccccc2c1=O
not listed: [1]
inactive: all other assays above

NC(=O)N1C(=O)C(C(=O)c2cc(Cl)cs2)c2cc(F)c(Cl)cc21 (centres undefined)
active: [2] 19.3 µM | [3] 34.2 µM | [4] 89.3 µM | [6] 85.2 µM | [7] 40.2 µM | [8] 17.7 µM | [9] 94.4 µM
inactive: [1] | [5]

CN1CCC[C@H]1c1cccnc1
not listed: [1] | [9]
inactive: all other assays above

CCCCOCCO
not listed: [1]
inactive: all other assays above

CCN(CC)CCNc1ccc(CNC=O)c2sc3ccc(OC)cc3c(=O)c12
active: [1] 83.4 µM | [3] 76 µM | [4] 12.5 µM | [7] 43.5 µM | [8] 12.8 µM | [9] 16.6 µM
inactive: [2] | [5] | [6]

Oc1cc2ccccc2c2ccccc12
not listed: [1]
inactive: all other assays above

COC(=O)CCCCC(=O)OC
not listed: [1]
inactive: all other assays above

CC(C)(C)c1ccc(O)c(C(C)(C)C)c1
active: [7] 50 µM
not listed: [1]
inactive: all other assays above

CCc1nn(C2CCCCC2)c2cc(C3(C#N)CCC(C(=O)O)CC3)ccc12 (centres undefined)
inactive: [1] | [7]
active: [2] 56.2 µM | [3] 80.4 µM | [4] 65.5 µM | [5] 33.2 µM | [6] 33.8 µM | [8] 79.3 µM | [9] 50 µM

c1ccc2c(c1)Cc1ccccc1-2
not listed: [1]
inactive: all other assays above

C=C(C)C(=O)OCCC(F)(F)C(F)(F)C(F)(F)C(F)(F)C(F)(F)C(F)(F)F
not listed: [1]
inactive: all other assays above

Cc1cc(CCN2CCN(c3nsc4ccccc34)CC2)cc2c1NC(=O)CC2(C)C
inactive: [4] | [6] | [7]
active: [2] 77.5 µM | [3] 85.8 µM | [5] 35.4 µM | [8] 82 µM | [9] 80.4 µM

ClC1=C(Cl)C(Cl)(Cl)C(Cl)=C1Cl
not listed: [1]
inactive: all other assays above

CC(C)(C)CC(C)(C)c1ccc(O)c(-n2nc3ccccc3n2)c1
active: [8] 77.9 µM
inactive: all other assays above

OC1CCC(C2CCCCC2)CC1 (centres undefined)
not listed: [1]
inactive: all other assays above

CCCCC(CC)COC(=O)CCCCC(=O)OCC(CC)CCCC (centres undefined)
not listed: [1]
inactive: all other assays above

CCC(C)(C)C1CCC(O)CC1 (centres undefined)
not listed: [1]
inactive: all other assays above

OCCC(F)(F)C(F)(F)C(F)(F)C(F)(F)C(F)(F)C(F)(F)F
not listed: [1]
inactive: all other assays above

COCC(C)O (centres undefined)
inactive: all assays above

CC(O)CO (centres undefined)
not listed: [1]
inactive: all other assays above

CCCCCCCC(=O)O
not listed: [1]
inactive: all other assays above

Cc1oc(-c2ccccc2)nc1CCOc1ccc(C[C@H](Nc2ccccc2C(=O)c2ccccc2)C(=O)O)cc1
inactive: [6]
active: [2] 23.4 µM | [3] 23.4 µM | [4] 0.0617 µM | [5] 31.3 µM | [7] 26.7 µM | [8] 24 µM | [9] 86.1 µM

CN(C)C=O
not listed: [1]
inactive: all other assays above

CCCCCCCCOC(=O)CCCCCCCCC(=O)OCCCCCCCC
not listed: [1]
inactive: all other assays above

CCC(=C(c1ccc(O)cc1)c1ccc(OCCN(C)C)cc1)c1ccccc1
active: [3] 85.5 µM | [5] 97.5 µM
not listed: [1] | [9]
inactive: all other assays above

CC(=O)NC1(c2cccc(F)c2)CCN(CC[C@@]2(c3ccc(Cl)c(Cl)c3)CN(c3ccccc3)C(=O)CO2)CC1
active: [2] 79.7 µM | [8] 20.5 µM
not listed: [1]
inactive: all other assays above

O=c1c(-c2ccc(O)cc2)coc2cc(O)ccc12
not listed: [1]
inactive: all other assays above

CCCCCCC(=O)O
inactive: all assays above
